PNC inhibitor = blocks assembly of the perinucleolar compartment. PC3M PTB-GFP, PNC prevalence imaging, 16 h; stronger effect = lower value. activity change (PNC), negative = inhibition, % at 10 µM. 140,000 compounds, 3.1% hits;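 active = readout at or below -70, meaning at least 70% loss of cells showing the perinucleolar compartment, a nuclear body marking cancer cells; inconclusive = readout between -30 and a set limit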;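 note: plate controls were DMSO wells for no effect and camptothecin positive control wells for full effect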
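Compounds are pinned in duplicate onto adhered PC3M cells stably expressing GFP-tagged PTB and incubated 16 h at 37 C. Cells are then fixed, nuclei stained with Hoechst, and PNC-positive cells counted.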
LMNA splice mod = LMNA splicing modulation; HeLa LMNA splicing GFP/RFP minigene ratio, 48 h; Potency, µM (top dose mostly 46.1 µM), for inactives: at the top dose ratio change, negative = inhibition, usual class: inhibitors; 200,000 compounds, 0.01% hits; AID 1487; active = well fitted inhibition curve with a large enough effect in the signal ratio, with a control signal flat, not every such curve was filed as active; inconclusive = small, poorly fitted or top-dose-only effect, or effect the other way, or a change in a side signal; the % refers to the signal ratio; note: potency is the fitted concentration of half-maximal effect
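S3 HeLa stable clones carrying a lamin A-EGFP splicing minigene plus DsRed2 were seeded at 600 cells/well in Opti-MEM with 2% FBS, pin-dosed and incubated 48 h at 37°C. Acumen cytometry (488 nm) gave the GFP/RFP total-intensity ratio.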
12-hLO inh = 12-hLO (ALOX12) enzyme inhibition | P18054 | purified 12-hLO, xylenol orange hydroperoxide absorbance | Potency, µM (highest dose often 57.1 µM), inactives show at the highest dose activity change, negative = inhibition, most hits filed as inhibitors | 150,000 compounds, 0.12% hits; active = well fitted inhibition curve with a large enough effect; inconclusive = small, poorly fitted or top-dose-only effect; note: potency is the fitted concentration of half-maximal effect; nearly all actives have a fitted effect of over 55% in size
Target sequence (P18054 whole entry, looked up): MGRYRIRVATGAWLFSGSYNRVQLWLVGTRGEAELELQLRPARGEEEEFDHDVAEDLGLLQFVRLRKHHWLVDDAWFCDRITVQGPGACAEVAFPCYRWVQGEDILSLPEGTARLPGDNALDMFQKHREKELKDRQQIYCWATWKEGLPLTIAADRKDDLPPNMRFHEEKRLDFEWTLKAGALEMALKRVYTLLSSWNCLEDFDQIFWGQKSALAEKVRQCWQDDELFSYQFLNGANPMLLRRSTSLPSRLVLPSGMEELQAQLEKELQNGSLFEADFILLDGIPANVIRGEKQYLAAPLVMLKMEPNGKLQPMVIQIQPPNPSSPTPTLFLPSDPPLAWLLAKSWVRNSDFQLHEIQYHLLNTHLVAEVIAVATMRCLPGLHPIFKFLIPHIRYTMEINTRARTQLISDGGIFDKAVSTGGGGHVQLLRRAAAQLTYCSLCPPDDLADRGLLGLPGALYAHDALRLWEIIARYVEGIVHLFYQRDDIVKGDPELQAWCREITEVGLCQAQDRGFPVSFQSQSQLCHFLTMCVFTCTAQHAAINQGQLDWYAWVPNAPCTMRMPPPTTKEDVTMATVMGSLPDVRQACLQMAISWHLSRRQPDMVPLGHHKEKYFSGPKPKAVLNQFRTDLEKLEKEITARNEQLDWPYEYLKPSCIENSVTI
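Purified human 12hLO (150 nM), preincubated 15 min with compound, then 40 uM arachidonic acid for 30 min, room temperature, Hepes pH 7.0 with 0.01% Triton X-100. Hydroperoxide detected by ferrous iron/xylenol orange; 573/405 nm absorbance ratio gives reaction progress.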
HPGD inh = HPGD (human) dehydrogenase inhibition | P15428 | purified HPGD, NADH fluorescence kinetic, PGE2 substrate | Potency, µM, without a hit: at the highest dose activity change, negative = inhibition, hits mostly inhibitors | 150,000 compounds, 4.3% hits | AID 894; note: potency is the fitted concentration of half-maximal effect
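NADH formation kinetics: reaction with 30 uM PGE2 and 1 mM NAD+ (final), 20 nM enzyme, Tris-HCl pH 8 with Tween 20, after 15 min compound preincubation at room temperature. Fluorescence change, last versus first of five reads.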
ALDH1A1 block = ALDH1A1 (human) enzyme inhibition; Potency, µM (titrated, usually from 75.3 µM), inactives show at the highest dose activity, negative = inhibition, most hits filed as inhibitors; P00352; Purified ALDH1A1, NADH fluorescence, propionaldehyde substrate; AID 1030; 220,000 compounds, 7.3% hits;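 note: potency is the fitted concentration of half-maximal effect; plate controls were no enzyme wells and a reference inhibitor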
Numbers without * were called inactive; ? = inconclusive; / = no result shown; [ ] = dose if it differs, or a comment. A selection: hits, their analogues and other compounds. The true share with any hit is near 10%. Unless noted, calls come from the whole dose curve; as a rule, active = well fitted inhibition curve with a large enough effect (not every such curve was filed as active); inconclusive = small, poorly fitted or top-dose-only effect, or another doubt; inactive = no such curve, though single readings can be large or run the other way. Unless noted, % is set by controls: 0 for no effect and ±100 for the full control effect.

SMILES	PNC inhibitor	LMNA splice mod	12-hLO inh	HPGD inh	ALDH1A1 block
COC(=O)Cn1c(=O)cnc2ccccc21	22.7	5.1%	-2.3%	-20.8%	?
COc1ccc(N2CCN(C(=O)CN(c3ccccc3)S(C)(=O)=O)CC2)cc1	?	-5.3%	-4.3%	4.9%	-0.7%
COc1ccc(-c2cc(C(=O)OCC(=O)Nc3cc(C)on3)c3ccccc3n2)cc1OC	25.7	-5.3%[0.0737 µM]	-3.8%	?	?
COc1ccc2nc(S(=O)Cc3ncc(C)c(OC)c3C)[nH]c2c1 (stereo unspecified)	-17.0	?	-11.6%	28.2µM*	-2.0%[20.9 µM]
Cn1cccc1C(=O)N1CCC[C@@]2(CCN(Cc3cc(C(F)(F)F)cc(C(F)(F)F)c3)C2)C1	/	/	-2.2%	-9.7%	4.4%
CCOC(=O)Nc1sc(C)c(C)c1C(N)=O	?	-10.5%	-1.3%	-3.6%	2.5%
CN(C)Cc1cc(O)c(O)c(CN(C)C)c1	/	/	-8.8%[11.4 µM]	-2.4%	-1.3%[13.5 µM]
Cc1cc(Cl)ccc1NC(=S)NCc1cccs1	?	-28.3%	-19.7%	?	-0.2%
CC(=O)C1=C(C)NC(SCC(N)=O)=C(C#N)C1CC(C)C (stereo unspecified)	/	/	/	/	32.2%
NNC(=O)c1sc2cc(C(F)(F)F)cnc2c1-c1ccccn1	/	/	/	/	7.08µM*
Cc1c(C(=O)COC(C)(C)C)[nH]c2ccccc12	?	-9.7%	2.2%	4.47µM*	6.31µM*
O=C(c1ccc(CNc2c(N3CCCC3)c(=O)c2=O)cc1)N1CCc2ccccc2C1	?	-13.6%	-1.7%	3.55µM*	10.3%
O=C(c1ccc(CNc2c(N3CCCC3)c(=O)c2=O)cc1)N1CCN(C2CCCCC2)CC1	29.0	-2.0%	-2.2%	-18.9%	-4.6%
CN(C)S(=O)(=O)c1ccc(Cl)c(-c2nnc3n2CCCCC3)c1	/	-14.6%[46 µM]	/	/	-2.0%
COc1ccc(-c2cc(C(=O)OC(C)C(=O)Nc3c(C)n(C)n(-c4ccccc4)c3=O)c3ccccc3n2)cc1 (stereo unspecified)	-86.0*	?	-0.8%	?	?
NC(N)=N/N=C\c1ccc(C2CCNCC2)cc1	/	/	-0.7%[11.4 µM]	-1.9%	-2.6%[13.5 µM]
O=C(CCNc1ccc(Cl)c(C(F)(F)F)c1)c1ccco1	-11.5	-7.0%	-9.9%	-6.2%	8.91µM*
CCOc1nc(NCc2ccco2)nc(Nc2ccc(OC)cc2)n1	?	3.1%	-12.8%	-12.9%	20µM*
CCOC(=O)Cc1ccc(NC(=O)N2CCC(CN3CCCCCC3)CC2)cc1	/	-12.4%[46 µM]	/	/	/
Oc1ccc(C=Nc2ccc3ncccc3c2)c(O)c1	11.9	?	-29.0%	?	28.2µM*
Cc1cc(C)c(NC(=O)C2CCN(C(=O)N3CC(C)Oc4ccc(Cl)cc43)CC2)c(C)c1 (stereo unspecified)	/	2.1%[46 µM]	/	/	/
CCOc1ccc(/C(C)=N/N2C(=O)C(CC(=O)Nc3ccc(OC)cc3[N+](=O)[O-])SC2=Nc2cccc(C)c2C)cc1 (stereo unspecified)	1.0	1.4%	-1.8%	?	14.1µM*
O=C(C1CCCN1C(=O)c1cccs1)N1CCc2ccccc21 (stereo unspecified)	-97.9*	?	-0.5%	-17.6%	?
CC(=O)c1cccc(-n2nnnc2SCC(=O)Nc2ccccc2N2CCCCC2)c1	-105.7*	-2.5%	-2.6%	-14.1%	1.8%
O=C(O)CCC/C=C\C[C@H]1C(=O)C[C@@H](O)[C@@H]1/C=C/[C@@H](O)CCc1ccccc1	/	/	-2.6%	-7.0%	3.0%
SMILES	PNC inhibitor	LMNA splice mod	12-hLO inh	HPGD inh	ALDH1A1 block
COCCn1c(C)cc(O)c(C(c2ccccc2)N2CCN(C)CC2)c1=O (stereo unspecified)	/	17.3%[46 µM]	/	/	/
CCOc1ccc2nc(NC(=O)CS(=O)(=O)c3ccc(C)cc3)sc2c1	-7.9	29.8%	-6.0%	-17.1%	25.1µM*
O=C(CCCNS(=O)(=O)c1cccc2nsnc12)NCc1ccc(Cl)cc1	-11.3	9.7%	-3.7%	-8.2%	?
O=C(CC1(O)C(=O)N(C/C=C/c2ccccc2)c2ccccc21)c1ccccn1 (stereo unspecified)	?	-1.6%	-5.0%	/	0.794µM*
COc1cccc(NS(=O)(=O)c2cc(C)sc2C)c1	-100.0*	?	-5.2%	?	-8.3%
CCC(C)N1C(=O)S/C(=C/c2ccc(N3CCOCC3)cc2C)C1=O (stereo unspecified)	13.0	?	-11.2%	-2.1%	10µM*
CCOC(=O)C1(CCOc2ccccc2)CCN(Cc2ccc(-n3cccn3)cc2)CC1	/	/	/	/	-11.4%
CCOC(=O)c1ccc(CC(=O)c2ccc(O)c(O)c2O)o1	/	/	/	/	10µM*
